Test results taken from PubChem BioAssay (NCI).
This is part of a sample that, as a whole, favours compounds with a hit. Of some 79,000 tested, about 15% had one in any assay. The source made the active and inactive calls. Cut-off read from the data, not from the text of the source: active = growth inhibition above about 70%; inactive = the rest.

How the values were obtained:
[1] = NCI Yeast Anticancer Drug Screen. Data for the wt1 strain (AID 149);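 note: 0% = growth of vehicle-treated wt1 cultures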; settings: S. cerevisiae wt1 strain (SPY 50644) growth inhibition, hits give high values
Summary of the method: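 Measured: growth of wt1 yeast under compound versus vehicle treatment, reported as inhibition.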

[2] = NCI Yeast Anticancer Drug Screen. Data for the rad50EPP+ strain (AID 151);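 note: 0% = growth of vehicle-treated control cultures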; settings: S. cerevisiae rad50 mutant strain, hits give high values
Summary of the method: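 Measured: growth inhibition of rad50EPP+ yeast. Reference: vehicle-treated controls. Screen uses strains with defined genetic alterations in DNA damage repair or cell cycle control.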

[3] = NCI Yeast Anticancer Drug Screen. Data for the mgt1 strain (AID 153); settings: S. cerevisiae mgt1 mutant growth inhibition, hits give high values
Summary of the method: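 Compounds were applied to mgt1 mutant yeast, and growth was then compared against vehicle-treated control cultures to give percent inhibition.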

[4] = NCI Yeast Anticancer Drug Screen. Data for the rad50 strain (AID 155);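 note: 0% = growth of vehicle-only cultures of the same strain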; settings: S. cerevisiae rad50 strain growth inhibition, hits give high values
Summary of the method: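 Growth of the mutant yeast was measured after compound exposure and referenced to vehicle-treated cultures.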

[5] = NCI Yeast Anticancer Drug Screen. Data for the mec2-1 strain (AID 157); settings: S. cerevisiae mec2-1 strain, hits give high values
Summary of the method: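 Compounds were applied to mec2-1 yeast cells. Their growth was then compared with that of vehicle-treated cultures to give growth inhibition.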

[6] = NCI Yeast Anticancer Drug Screen. Data for the rad14 strain (AID 159);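 note: 0% = growth of vehicle-treated control cultures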; settings: S. cerevisiae rad14 strain growth inhibition, hits give high values
Summary of the method: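 Here, inhibition of yeast growth was measured after compound exposure, using a strain with a genetic defect in DNA damage repair and vehicle-treated cultures as the reference.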

[7] = NCI Yeast Anticancer Drug Screen. Data for the sgs1 mgt1 strain (AID 161);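 note: 0% = growth of cultures given vehicle only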; settings: S. cerevisiae sgs1 mgt1 strain, hits give high values
Summary of the method: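 Compounds are added to genetically altered yeast, and growth is compared with cultures given vehicle alone to give percent inhibition.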

[8] = NCI Yeast Anticancer Drug Screen. Data for the bub3 strain (AID 167); settings: S. cerevisiae bub3 mutant strain, hits give high values
Summary of the method: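 Whole-cell yeast assay. The mutant strain was incubated with compounds, and growth inhibition was determined by comparison with vehicle-treated cells.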

[9] = NCI Yeast Anticancer Drug Screen. Data for the wt2 strain (AID 169);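 note: 0% = growth of vehicle-treated yeast cultures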; settings: S. cerevisiae wt2 strain growth inhibition, hits give high values
Summary of the method: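 Growth of compound-treated yeast is measured and expressed as inhibition relative to vehicle-only controls.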

[10] = NCI Yeast Anticancer Drug Screen. Data for the mlh1 strain (AID 171);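 note: 0% = growth of vehicle-treated control cultures of the same strain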; settings: S. cerevisiae mlh1 strain growth inhibition, hits give high values
Summary of the method: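 Test agents were incubated with yeast bearing a defined DNA damage repair or cell cycle control alteration; values are growth inhibition normalised to vehicle-treated cultures.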

[11] = NCI Yeast Anticancer Drug Screen. Data for the sgs1 strain (AID 173);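 note: 0% = growth of vehicle-only control cultures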; settings: S. cerevisiae sgs1 mutant, hits give high values
Summary of the method: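 Strain with an altered DNA repair or cell cycle pathway exposed to compound. Growth then measured. Value = inhibition versus vehicle control.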

[12] = NCI Yeast Anticancer Drug Screen. Data for the mlh1 rad18 strain (AID 175); settings: S. cerevisiae mlh1 rad18 strain growth inhibition, hits give high values
Summary of the method: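 A repair-deficient yeast strain is exposed to test compound, and growth is scored relative to vehicle-treated controls.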

[13] = NCI Yeast Anticancer Drug Screen. Data for the rad18 strain (AID 177); settings: S. cerevisiae rad18 mutant growth inhibition, hits give high values
Summary of the method: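 DNA-repair-defective yeast; compound treatment; growth inhibition scored against vehicle.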

[14] = NCI Yeast Anticancer Drug Screen. Data for the CLN2oe strain (AID 163);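 note: 0% = growth of vehicle-only control cultures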; settings: S. cerevisiae CLN2oe strain, hits give high values
Summary of the method: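 Cells of an engineered yeast line with disturbed cell-cycle regulation are treated with compound. Inhibition of growth is then calculated relative to the vehicle-treated reference.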

[15] = NCI Yeast Anticancer Drug Screen. Data for the cln2 rad14 strain (AID 165);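 note: 0% = growth equal to vehicle treated cultures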; settings: S. cerevisiae cln2 rad14 strain, hits give high values
Summary of the method: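 Strain: cln2 rad14 yeast, altered in cell cycle control and DNA damage repair. Read-out: growth inhibition vs vehicle.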

[16] = at 5.0 µM (retest, dose inferred, filed as 0.5)
[17] = at 50.0 µM (retest, dose inferred, filed as 5.0)

Measured: growth inhibition

Cc1nc2ccc(NCCN(C)C)c3c(=O)c4ccccc4n1c23
inactive: [1]; at 1.2 µM 26% | [1]; at 3.7 µM 25% | [1]; at 11.0 µM 37% | [1]; at 33.0 µM 31% | [1]; at 100.0 µM 26% | [2]; at 1.2 µM 26% | [2]; at 3.7 µM 11% | [2]; at 11.0 µM 40% | [2]; at 33.0 µM 55% | [2]; at 100.0 µM 65% | [3]; at 1.2 µM 27% | [3]; at 3.7 µM 31% | [3]; at 11.0 µM 33% | [3]; at 33.0 µM 27% | [3]; at 100.0 µM 38% | [4]; at 1.2 µM 43% | [4]; at 3.7 µM 50% | [4]; [16] 28% | [4]; at 50.0 µM -1.8% | [5]; at 1.2 µM 25% | [5]; at 3.7 µM 30% | [5]; [16] 16% | [5]; at 11.0 µM 41% | [5]; at 33.0 µM 42% | [5]; [17] 25% | [5]; at 50.0 µM 6.95% | [5]; at 100.0 µM 37% | [6]; at 1.2 µM 6% | [6]; at 3.7 µM 11% | [6]; at 11.0 µM 6% | [6]; at 33.0 µM 12% | [6]; at 100.0 µM 20% | [7]; [16] 1% | [7]; [17] 15% | [7]; at 50.0 µM -6.05% | [8]; at 1.2 µM 5% | [8]; at 3.7 µM 4% | [8]; [16] -10% | [8]; at 11.0 µM 9% | [8]; at 33.0 µM 11% | [8]; [17] 21% | [8]; at 50.0 µM -2.7% | [8]; at 100.0 µM 9% | [9]; at 1.2 µM -32% | [9]; at 3.7 µM -38% | [9]; at 11.0 µM -43% | [9]; at 33.0 µM -39% | [9]; at 100.0 µM -19% | [10]; at 1.2 µM 27% | [10]; at 3.7 µM 31% | [10]; at 11.0 µM 33% | [10]; at 33.0 µM 27% | [10]; at 100.0 µM 38% | [11]; at 1.2 µM 23% | [11]; at 3.7 µM 33% | [11]; at 11.0 µM 24% | [11]; at 33.0 µM 24% | [11]; at 100.0 µM 35% | [12]; [16] 11% | [12]; [17] 43% | [13]; at 1.2 µM 8% | [13]; at 3.7 µM 23% | [13]; at 11.0 µM 29% | [13]; at 33.0 µM 39% | [13]; at 100.0 µM 51%
active: [4]; at 11.0 µM 75% | [4]; at 33.0 µM 89% | [4]; [17] 79% | [4]; at 100.0 µM 92% | [12]; at 50.0 µM 78.9%

C[n+]1c(-c2ccc(NC(=O)c3ccc(C(=O)Nc4ccc(-c5cn6ccccc6[n+]5C)cc4)cc3)cc2)cn2ccccc21
inactive: [1]; at 1.2 µM 5% | [1]; at 3.7 µM 3% | [1]; at 11.0 µM 13% | [2]; at 1.2 µM -23% | [2]; at 3.7 µM -6% | [2]; at 11.0 µM 36% | [3]; at 1.2 µM 3% | [3]; at 3.7 µM 2% | [3]; at 11.0 µM 20% | [4]; at 1.2 µM 3% | [4]; at 3.7 µM 4% | [4]; [16] 16% | [4]; at 11.0 µM 17% | [5]; at 1.2 µM 4% | [5]; at 3.7 µM 9% | [5]; [16] 5% | [5]; at 11.0 µM 30% | [5]; at 50.0 µM 56.5% | [7]; [16] 15% | [7]; at 50.0 µM 64.5% | [14]; at 1.2 µM -1% | [14]; at 3.7 µM -4% | [14]; at 11.0 µM 18% | [14]; at 33.0 µM 66% | [15]; [16] 32% | [15]; at 50.0 µM 51.5% | [8]; at 1.2 µM -3% | [8]; at 3.7 µM 9% | [8]; [16] 37% | [8]; at 11.0 µM 30% | [8]; at 50.0 µM 57.6% | [9]; at 1.2 µM 4% | [9]; at 3.7 µM 2% | [9]; at 11.0 µM 18% | [10]; at 1.2 µM 2% | [10]; at 3.7 µM 1% | [10]; at 11.0 µM 23% | [11]; at 1.2 µM -2% | [11]; at 3.7 µM 1% | [11]; at 11.0 µM 29% | [12]; [16] 52% | [13]; at 1.2 µM 4% | [13]; at 3.7 µM 2% | [13]; at 11.0 µM 24%
active: [1]; at 33.0 µM 70% | [1]; at 100.0 µM 92% | [2]; at 33.0 µM 77% | [2]; at 100.0 µM 88% | [3]; at 33.0 µM 85% | [3]; at 100.0 µM 92% | [4]; at 33.0 µM 76% | [4]; [17] 98% | [4]; at 50.0 µM 74.8% | [4]; at 100.0 µM 91% | [5]; at 33.0 µM 82% | [5]; [17] 98% | [5]; at 100.0 µM 96% | [7]; [17] 97% | [14]; at 100.0 µM 89% | [15]; [17] 96% | [8]; at 33.0 µM 83% | [8]; [17] 97% | [8]; at 100.0 µM 93% | [9]; at 33.0 µM 84% | [9]; at 100.0 µM 94% | [10]; at 33.0 µM 89% | [10]; at 100.0 µM 94% | [11]; at 33.0 µM 83% | [11]; at 100.0 µM 93% | [12]; [17] 98% | [12]; at 50.0 µM 75.5% | [13]; at 33.0 µM 81% | [13]; at 100.0 µM 92%

Cc1ccc2oc(-c3cccc(N)c3)nc2c1
inactive: [1]; at 1.2 µM 0% | [1]; at 3.7 µM -4% | [1]; at 11.0 µM 2% | [1]; at 33.0 µM 0% | [1]; at 100.0 µM 5% | [2]; at 1.2 µM 1% | [2]; at 3.7 µM 2% | [2]; at 11.0 µM 10% | [2]; at 33.0 µM 23% | [2]; at 100.0 µM 36% | [3]; at 1.2 µM -6% | [3]; at 3.7 µM -13% | [3]; at 11.0 µM -4% | [3]; at 33.0 µM 6% | [3]; at 100.0 µM 24% | [4]; at 1.2 µM -3% | [4]; at 3.7 µM 4% | [4]; [16] -7% | [4]; at 11.0 µM 1% | [4]; at 33.0 µM 12% | [4]; [17] 10% | [4]; at 50.0 µM 17.4% | [4]; at 100.0 µM 29% | [5]; at 1.2 µM -2% | [5]; at 3.7 µM -3% | [5]; [16] -10% | [5]; at 11.0 µM 3% | [5]; at 33.0 µM 3% | [5]; [17] 13% | [5]; at 50.0 µM 3.95% | [5]; at 100.0 µM 8% | [6]; at 1.2 µM 1% | [6]; at 3.7 µM 3% | [6]; at 11.0 µM 9% | [6]; at 33.0 µM 18% | [6]; at 100.0 µM 27% | [14]; at 1.2 µM -5% | [14]; at 3.7 µM -6% | [14]; at 11.0 µM -4% | [14]; at 33.0 µM 6% | [14]; at 100.0 µM 15% | [15]; [16] -42% | [15]; [17] -2% | [15]; at 50.0 µM 27.5% | [8]; at 1.2 µM -6% | [8]; at 3.7 µM -3% | [8]; [16] 9% | [8]; at 11.0 µM 9% | [8]; at 33.0 µM 23% | [8]; [17] 36% | [8]; at 50.0 µM 23.4% | [8]; at 100.0 µM 35% | [9]; at 1.2 µM -3% | [9]; at 3.7 µM -2% | [9]; at 11.0 µM -2% | [9]; at 33.0 µM 1% | [9]; at 100.0 µM 11% | [10]; at 1.2 µM -4% | [10]; at 3.7 µM 6% | [10]; at 11.0 µM -2% | [10]; at 33.0 µM 2% | [10]; at 100.0 µM 21% | [11]; at 1.2 µM -1% | [11]; at 3.7 µM 0% | [11]; at 11.0 µM 2% | [11]; at 33.0 µM 5% | [11]; at 100.0 µM 10% | [12]; [16] -7% | [12]; [17] 28% | [12]; at 50.0 µM -6% | [13]; at 1.2 µM -2% | [13]; at 3.7 µM -4% | [13]; at 11.0 µM 3% | [13]; at 33.0 µM 17% | [13]; at 100.0 µM 53%
